Bioassay records from PubChem BioAssay.
HT1080 IDH1KD tx – qHTS for induction of synthetic lethality in tumor cells producing 2HG: qHTS for the HT-1080-IDH1KD cell line. HT-1080 IDH1 knockdown viability, ATP luminescence, 48 h. Potency, µM (highest dose often 46.1 µM), for inactives: top-dose activity, negative = toxicity, hits mostly cytotoxic. 360,000 tested, 2% active. AID 686971, 2013;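 also: 0% = DMSO wells and -100% = cell-free medium wells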
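IDH1KD HT-1080 cells, 750/well, RPMI + 5% FBS; compound pinned after 2 h settling; 48 h, 37 °C; CellTiter-Glo luminescence; % activity normalised to DMSO and no-cell wells; curves fitted, classed by r2 and efficacy.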
TDP1 cell noCPT – qHTS for Inhibitors of human tyrosyl-DNA phosphodiesterase 1 (TDP1): qHTS in cells in absence of CPT. Potency, µM (series often up to 46.2 µM), for the others: top-dose activity change, negative = growth inhibition, usual class: inhibitors. AID 686978, 2013. DT40 Tdp1-/- hTDP1 cells, no CPT, ATP luminescence, 48 h. 420,000 tested, 15% active; also: % is scaled to controls: 0 for no effect and ±100 for the full control effect; nearly all actives have a fitted effect of over 55% in size
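Chicken DT40 Tdp1-/- cells complemented with human TDP1, screened without camptothecin (DMSO vehicle only), 400 cells/well. Compounds pin-transferred, cells incubated at 37 °C for at least 48 hr. Growth read as ATP-dependent luminescence (CellTiter-Glo, 30 min at RT).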
HT1080NT lethal – qHTS for induction of synthetic lethality in tumor cells producing 2HG: qHTS for the HT-1080-NT fibrosarcoma cell line; HT-1080-NT fibrosarcoma viability, CellTiter-Glo ATP luminescence, 48 h; Potency, µM (highest dose often 46.1 µM), for inactives: at the highest dose activity, negative = less viability, hits mostly cytotoxic; 360,000 tested, 1.6% active; AID 686970, 2013;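 also: NT is the 2HG producing partner of a matched IDH1 knockdown line; 0% = DMSO-treated cells and -100% = media-only wells without cells; nearly all actives have a fitted effect of over 55% in size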
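750 cells/well, RPMI + 5% FBS; 2 h settle, compound pin-transfer, 48 h at 37 degrees C. CellTiter-Glo 10 min RT, luminescence. Normalized to DMSO and media-only wells.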
TGFb inhibitor – qHTS for Inhibitors of TGF-b. HepG2 CAGA-GFP TGF-b/SMAD3 reporter, GFP fluorescence, 18 h; TGF-beta stimulated, 500 pg/mL final. Potency, µM (series often up to 46.1 µM), without a hit: at the highest dose activity, negative = inhibition, most hits filed as inhibitors. 410,000 tested, 1.2% active; also: % is scaled to controls: 0 for no effect and ±100 for the full control effect; nearly all actives have a fitted effect of over 65% in size
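Per well, imaged GFP fluorescence of HEPG2 CAGA-GFP cells gives the signal; cells get compound, then TGF-beta (500 pg/mL final), 18 h at 37 degrees C; %Activity versus -TGF-beta and +DMSO controls.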
HepG2 tox – qHTS for Inhibitors of TGF-b: Cytotox Counterscreen; HepG2 CAGA-GFP viability, ATP luminescence, 18 h; Potency, µM (titrated, usually from 46.1 µM), without a hit: top-dose activity change, negative = cytotoxicity, actives largely listed as cytotoxic; 410,000 tested, 0.76% active
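CellTiter-Glo luminescence gave cytotoxicity after 18 hours at 37 degrees C. The cells were HepG2 CAGA-GFP in 1% FBS DMEM, stimulated with 500 pg/mL TGF-beta after compound addition. %Activity was normalised to no-cell wells (complete cell-killing) and DMSO (no toxicity), and curves were fitted and classified.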
DT40 TDP1 CPT – qHTS for Inhibitors of human tyrosyl-DNA phosphodiesterase 1 (TDP1): qHTS in cells in presence of CPT; chicken DT40 Tdp1-/-;hTDP1 cells + 20 nM CPT, ATP luminescence, 48 h; Potency, µM (top dose mostly 46.2 µM), for the others: at the highest dose activity change, negative = growth inhibition, most hits filed as inhibitors; 420,000 tested, 12% active; AID 686979, 2013; also: % is scaled to controls: 0 for no effect and ±100 for the full control effect; nearly all actives have a fitted effect of over 55% in size
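Chicken DT40 Tdp1-/- cells stably complemented with human TDP1 were seeded at 400 cells/well in medium containing 20 nM camptothecin, exposed to pin-transferred compounds, and grown at 37 °C for at least 48 hr. Viability was read as ATP luminescence.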
* = called active by the depositor; ? = inconclusive; · = not tested or not shown; [ ] = remark or other dose. A selection: hits, their analogues and other compounds. The true share with any hit is near 17%. Calls follow the shape of the dose curve; as a rule, active = well fitted curve in the direction sought with a large enough effect; inconclusive = small, poorly fitted or top-dose-only effect, or another doubt; inactive = no such curve, though single readings can be large; an effect the other way counts as inactive or inconclusive. Potency is read from the fitted curve at half-maximal effect.

SMILES	HT1080 IDH1KD tx	TDP1 cell noCPT	HT1080NT lethal	TGFb inhibitor	HepG2 tox	DT40 TDP1 CPT
Cc1ccc2c(c1)c(/C=C/c1cc[n+](C)cc1)c(C)n2C	?	0.41µM*	?	165%	-17%	0.52µM*
O=C(Nc1ccccc1)C1=C(O)CC(c2ccc(Cl)cc2)N2CCN=C12 (stereo unspecified)	-10%	18µM*	-2%	-15%	-18%	?
O=C(Nc1ccc(-c2nc3cccnc3s2)cc1)C1CCCO1 (stereo unspecified)	-27%	21µM*	-22%	4%	-31%	23µM*
CCC(C)(C)n1nnnc1C(c1ccc(O)c(OC)c1)N1CCc2ccccc2C1 (stereo unspecified)	?	13µM*	3%[9.24 µM]	?	-3%	7.3µM*
COC(=O)c1sc(N)c(C(=O)OC)c1CSc1nc2sc3c(c2c(=O)n1C)CCC3	4%	26µM*	9%	1%	2%	?
COc1ccc2[nH]c(=O)c(CN(C(=O)NC3CCCCC3)C3CCCCC3)cc2c1	1%	21µM*	-7%	-5%	0%	21µM*
COc1ccc(C(=O)N/N=C(/C)c2cccc(NC(=O)c3ccccc3F)c2)cc1	2%	?	4%	12%	10%	?
CCCCCCCCCCCCCCCC(=O)C(F)(F)F	·	-5%	·	·	·	8%
COC(=O)[C@@H]1[C@H]2SC(C)(C)[C@H](C(=O)OC)N2C(=O)N1Cc1cc2ccccc2n1S(=O)(=O)c1ccccc1	·	13µM*	·	1%	4%	?
CCOc1cc(C(=S)N2CCCC2)ccc1OCC(=O)Nc1c(C)cc(C)cc1C	-6%	16µM*	-16%	-20%	7%	18µM*
O=C(c1ccccc1)C1OC1C(=O)c1ccccc1 (stereo unspecified)	?	6.5µM*	?	?	7%	4.1µM*
CN1CCN(NC(=O)c2cc(S(=O)(=O)N3CCOCC3)c(Cl)cc2Cl)CC1	15%	-21%	14%	18%	8%	-1%
Cc1ccc(CNC(=O)c2ccc([N+](=O)[O-])o2)cc1	?	?	?	-18%	14µM*	16µM*
COc1ccc(C(=O)c2sc3nc(C)cc(-c4cccs4)c3c2N)cc1OC	3%	23µM*	-4%	-8%	-29%	?
COC(=O)c1cn(CC(=O)Nc2ccc(F)cc2)c2ccccc12	-28%	?	-19%	-5%	-7%	-22%
c1ccc(Cc2nnc(Sc3ccccc3)c3ccccc23)cc1	11µM*	?	?	?	20µM*	?
COc1cc(-c2cc(C)c3c(OC)ccc(OC)c3n2)cc2c1OCCN(C(=O)CCn1ccc(C)n1)C2	·	?	·	·	·	13%[9.04 µM]
C=C[C@H](CC(C)C)N(Cc1ccccc1)S(=O)(=O)N(Cc1ccc(OC)cc1)[C@H](C=C)CC(C)C	8%	13µM*	14%	-27%	-26%	?
COc1ccc(-n2c(COc3ccc(C)cc3)nnc2SCc2ccc(C#N)cc2)cc1	?	?	-14%	-26%	7%	?
COc1ccc(OC)c(NC(=O)N2c3ccccc3Sc3ccccc32)c1	·	?	·	?	-15%	18µM*
Cc1ccc(NC(=O)CCn2cnc3onc(-c4ccc(F)cc4)c3c2=O)c(Br)c1	·	-13%	·	7%	2%	-13%
CCC(=O)N1CCN=C1SCc1cccc(F)c1	6%	?	8%	27%	29%	-23%
Cn1cccc1C(C#N)c1cccc(F)c1C#N (stereo unspecified)	-3%	18µM*	-1%	-3%	-11%	?
O=C(NCCc1c[nH]c2ccccc12)C1CCC(=O)N(CCc2cccc(F)c2)C1 (stereo unspecified)	-2%	8.2µM*	-2%	8%	-6%	?
COc1ccccc1CN1CCC(CNS(=O)(=O)c2cc(-c3onc(C)c3C)ccc2OC)CC1	18µM*	21µM*	18µM*	?	-16%	21µM*
SMILES	HT1080 IDH1KD tx	TDP1 cell noCPT	HT1080NT lethal	TGFb inhibitor	HepG2 tox	DT40 TDP1 CPT
Cc1nc2nncn2c(Nc2ccccc2)c1C	·	18µM*	·	?	-9%	21µM*
COc1ccccc1NC(=O)c1cccs1	9%	-10%	-3%	2%	-5%	-6%
CC1CCN(c2nc3ccc(C(=O)NCCCN4CCCCC4C)cc3s2)CC1 (stereo unspecified)	?	?	?	6%	-5%	?
O=C(NNC1CC(=O)N(c2ccc3c(c2)OCCO3)C1=O)c1ccccc1 (stereo unspecified)	3%	0%	3%	5%	-5%	-13%
Cc1ccc(NCc2nnc(SCC(=O)N3CCCc4ccccc43)o2)c(C)c1	?	18µM*	-9%	-5%	-26%	5.8µM*
CCC1(C2CCN(Cc3ccoc3)CC2)NC(=O)N(CC2COc3ccccc3O2)C1=O (stereo unspecified)	·	-24%	·	·	·	-12%
CC(C)c1c(C(=O)N/N=C/c2ccsc2)nnn1-c1nonc1N	7%	-14%	4%	-2%	-2%	-8%
CCOC(=O)c1ccc(NC(=O)C(C)Sc2nc(=O)cc(N)n2CCc2ccccc2)cc1 (stereo unspecified)	·	·	·	-4%	-34%	·
COc1ccc(S(=O)Cc2ccc(C(=O)N3CCN(c4cccc(C)c4C)CC3)o2)cc1 (stereo unspecified)	10%	0.92µM*	16%	?	-2%	0.58µM*
CC(C)CCNC(=O)C1(c2cccs2)CCOCC1	5%	-1%	8%	-1%	7%	6%
